In PubChem BioAssay (Tox21) one finds Potency data, which are given here for 8 compounds.

Assay [1] can be described thus: qHTS assay to identify small molecule antagonists of the thyroid receptor (TR) signaling pathway (AID 743065). Note: nearly all actives have a fitted effect of over 55% in size. Note: potency is the fitted concentration of half-maximal effect. The essentials:
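Antagonism measured as loss of luciferase signal in GH3 cells stably carrying a TRE-luciferase reporter, co-treated with compound and T3 (1 nM final) for 23.5 h at 37 C. Viability was read in the same well by CellTiter-Fluor.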

In assay [2] the test system is thyroid hormone receptor (rat, GH3 cells). Description: qHTS assay to identify small molecule agonists of the thyroid receptor (TR) signaling pathway (AID 743066; calls by dose curve).
Assay [3] is described as follows: qHTS assay to identify small molecule antagonists of the estrogen receptor alpha (ER-alpha) signaling pathway using the BG1 cell line - cell viability counter screen (AID 743081).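 Note: compound given together with 17beta-estradiol as the ER stimulus; series mostly up to about 70 µM; nearly all actives have a fitted effect of over 45% in size.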
For the next assay, the target named is Aromatase (Homo sapiens) (UniProt P11511). Description: qHTS assay to identify aromatase inhibitors (AID 743083). Note: nearly all actives have a fitted effect of over 55% in size. Note: potency is the fitted concentration of half-maximal effect.
Chain of Aromatase (Homo sapiens) (P11511 whole entry, looked up): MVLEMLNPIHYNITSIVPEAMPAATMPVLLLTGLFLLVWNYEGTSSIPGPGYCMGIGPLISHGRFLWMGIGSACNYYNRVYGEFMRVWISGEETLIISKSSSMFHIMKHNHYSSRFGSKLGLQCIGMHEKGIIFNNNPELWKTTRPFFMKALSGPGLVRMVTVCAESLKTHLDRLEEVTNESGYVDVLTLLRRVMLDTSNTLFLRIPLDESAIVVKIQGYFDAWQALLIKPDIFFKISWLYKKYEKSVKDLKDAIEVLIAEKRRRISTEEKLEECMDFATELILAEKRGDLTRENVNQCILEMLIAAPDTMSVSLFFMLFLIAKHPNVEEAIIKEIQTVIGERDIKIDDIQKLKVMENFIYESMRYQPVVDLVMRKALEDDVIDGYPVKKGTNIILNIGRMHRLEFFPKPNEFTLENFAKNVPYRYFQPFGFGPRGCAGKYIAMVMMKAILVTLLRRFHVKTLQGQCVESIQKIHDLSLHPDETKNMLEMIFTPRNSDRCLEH
Assay [4] is described as follows: qHTS assay to identify aromatase inhibitors - cell viability counter screen (AID 743084).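 Note: cells stimulated with testosterone during compound exposure; nearly all actives have a fitted effect of over 55% in size.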 Note: potency is the fitted concentration of half-maximal effect.
For assay [5], the target named is Aryl hydrocarbon receptor (Homo sapiens) (UniProt P35869). Description: qHTS assay to identify small molecule that activate the aryl hydrocarbon receptor (AhR) signaling pathway (AID 743085).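 Note: HG2L7.5c1 human HepG2 liver cells with stably integrated DRE-driven firefly reporter; series mostly up to about 70 µM; nearly all actives have a fitted effect of over 15% in size.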 The method in brief: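 HepG2 cells stably carrying a 20-DRE firefly luciferase reporter (HG2L7.5c1) treated with compound for 24 hr at 37C. Luciferase read by ONE-Glo luminescence, with CellTiter-Fluor viability read first.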
Chain of Aryl hydrocarbon receptor (Homo sapiens) (P35869 whole entry, looked up): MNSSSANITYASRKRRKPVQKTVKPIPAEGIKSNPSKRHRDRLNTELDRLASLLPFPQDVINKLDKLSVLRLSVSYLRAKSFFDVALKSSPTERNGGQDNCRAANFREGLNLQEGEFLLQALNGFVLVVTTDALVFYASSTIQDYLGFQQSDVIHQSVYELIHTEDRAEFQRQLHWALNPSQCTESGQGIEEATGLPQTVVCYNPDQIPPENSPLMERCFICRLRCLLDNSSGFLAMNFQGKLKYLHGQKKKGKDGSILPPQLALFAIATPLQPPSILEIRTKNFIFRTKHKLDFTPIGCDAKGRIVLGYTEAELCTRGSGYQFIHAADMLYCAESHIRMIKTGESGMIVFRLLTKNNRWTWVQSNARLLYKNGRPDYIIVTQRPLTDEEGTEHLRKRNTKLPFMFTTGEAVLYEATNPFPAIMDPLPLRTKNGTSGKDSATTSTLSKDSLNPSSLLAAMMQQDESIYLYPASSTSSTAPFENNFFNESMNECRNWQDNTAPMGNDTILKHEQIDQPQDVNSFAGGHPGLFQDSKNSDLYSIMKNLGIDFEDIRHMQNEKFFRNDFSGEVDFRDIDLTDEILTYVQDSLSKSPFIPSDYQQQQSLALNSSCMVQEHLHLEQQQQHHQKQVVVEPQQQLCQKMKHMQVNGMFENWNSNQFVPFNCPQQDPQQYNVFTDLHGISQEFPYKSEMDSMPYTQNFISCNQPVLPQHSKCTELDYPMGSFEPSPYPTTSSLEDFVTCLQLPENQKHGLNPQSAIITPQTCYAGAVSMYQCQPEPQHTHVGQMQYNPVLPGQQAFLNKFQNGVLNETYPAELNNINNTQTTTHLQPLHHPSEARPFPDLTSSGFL

Assay [6] can be described thus: qHTS assay to identify small molecule that activate the aryl hydrocarbon receptor (AhR) signaling pathway - cell viability counter screen (AID 743086). Note: series mostly up to about 70 µM; nearly all actives have a fitted effect of over 45% in size. The method in brief:
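Cytotoxicity counter screen: CellTiter-Fluor signal (30 min, 37 C) in 4000 HepG2 cells/well carrying the DRE-luciferase reporter, following 24 h compound exposure at 37 C.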

The target in assay [7] is Peroxisome proliferator-activated receptor gamma (Homo sapiens) (UniProt P37231). Briefly: qHTS assay to identify small molecule agonists of the peroxisome proliferator-activated receptor gamma (PPARg) signaling pathway (AID 743094; active = well fitted activation curve with a large enough effect in the signal ratio in the repeat runs, not every such curve was filed as active; the % refers to the signal ratio). The method in brief: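 Quantitative HTS agonist mode: stable HEK293H line with UAS-beta-lactamase reporter under PPARg control, 17 h compound exposure at 37C, fluorescence after 1 h FRET substrate loading at room temperature.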
Chain of Peroxisome proliferator-activated receptor gamma (Homo sapiens) (P37231 whole entry, looked up): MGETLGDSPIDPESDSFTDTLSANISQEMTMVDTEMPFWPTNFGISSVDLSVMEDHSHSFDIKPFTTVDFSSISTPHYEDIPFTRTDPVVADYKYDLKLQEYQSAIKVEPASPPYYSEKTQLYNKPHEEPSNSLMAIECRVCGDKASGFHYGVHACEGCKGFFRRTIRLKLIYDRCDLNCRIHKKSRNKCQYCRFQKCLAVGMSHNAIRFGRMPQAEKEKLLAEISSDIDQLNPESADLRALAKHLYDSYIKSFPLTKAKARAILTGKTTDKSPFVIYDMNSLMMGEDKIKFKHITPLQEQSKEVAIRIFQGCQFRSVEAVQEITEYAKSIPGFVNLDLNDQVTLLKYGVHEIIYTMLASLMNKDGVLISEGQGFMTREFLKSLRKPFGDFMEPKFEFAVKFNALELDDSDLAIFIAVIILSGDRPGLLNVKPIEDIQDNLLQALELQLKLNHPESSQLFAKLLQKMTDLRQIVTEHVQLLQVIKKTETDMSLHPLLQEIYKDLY

Assay [8] has the same target. Briefly: qHTS assay to identify small molecule antagonists of the peroxisome proliferator-activated receptor gamma (PPARg) signaling pathway (AID 743191; calls by dose curve; note: series mostly up to about 63 µM; nearly all actives have a fitted effect of over 30% in size). The method in brief:
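Beta-lactamase reporter under UAS control in HEK293H PPARg-bla cells; compound treatment 17 h at 37C. Read-out: fluorescence intensity after 1 h room-temperature incubation with LiveBLAzer B/G FRET substrate.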

A short description of assay [9]: qHTS assay to identify small molecule antagonists of the peroxisome proliferator-activated receptor gamma (PPARg) signaling pathway - cell viability counter screen (AID 743194). Note: nearly all actives have a fitted effect of over 55% in size. Note: potency is the fitted concentration of half-maximal effect. The method in brief:
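Viability was measured as CellTiter-Glo luminescence in GeneBLAzer PPARg UAS-bla HEK293H cells. These cells had been exposed 17 h at 37 C to compounds together with rosiglitazone at 50 nM final, with the beta-lactamase readout taken in the same wells.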

A short description of assay [10]: qHTS assay for small molecule agonists of the antioxidant response element (ARE) signaling pathway (AID 743202; active = well fitted activation curve with a large enough effect in the signal ratio in the repeat runs, not every such curve was filed as active; the % refers to the signal ratio). The essentials:
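An ARE-responsive beta-lactamase gene stably integrated in HepG2 cells serves as reporter. After 5 h plating and 16 h compound incubation at 37 C, fluorescence of the B/G FRET substrate was measured.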

Assay [11] can be described thus: qHTS assay for small molecule agonists of the antioxidant response element (ARE) signaling pathway - cell viability counter screen (AID 743203; calls by dose curve; note: nearly all actives have a fitted effect of over 55% in size; note: potency is the fitted concentration of half-maximal effect). The method in brief:
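Seeded at 2,000 cells/well, ARE-bla HepG2 cells were incubated 5 hrs before compound addition. After 16 hrs of treatment at 37C with 5% CO2, CellTiter-Glo reagent was added and luminescence read 30 min later.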

Assay [12] can be described thus: qHTS assay for small molecule activators of the heat shock response signaling pathway (AID 743210; active = well fitted activation curve with a large enough effect in the signal ratio in the repeat runs, with a control signal flat, not every such curve was filed as active; the % refers to the signal ratio;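 note: HeLa cells with beta-lactamase reporter driven by heat shock elements; series mostly up to about 63 µM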). The essentials:
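In HSE-bla HeLa cells, 5 h compound incubation (37 C) precedes addition of LiveBLAzer B/G substrate; after 2.5 h at room temperature, fluorescence intensity indicates reporter induction.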

Assay [13] is described as follows: qHTS assay to identify small molecule agonists of the peroxisome proliferator-activated receptor delta (PPARd) signaling pathway - cell viability counter screen (AID 743211). Note: nearly all actives have a fitted effect of over 55% in size. Note: potency is the fitted concentration of half-maximal effect. The method in brief:
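PPARd-bla HEK293H cells (3000/well) were pre-incubated 5 h at 37 C, then exposed to compound for 17 h at 37 C. After 2 h with LiveBLAzer substrate, CellTiter-Glo was added to the same wells; luminescence read after 30 min at room temperature.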

Assay [14] in a line: qHTS assay to identify small molecule antagonists of the estrogen receptor alpha (ER-alpha) signaling pathway - cell viability counter screen (AID 743074; calls by dose curve;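 note: HEK293 cells carrying ER-alpha-UAS-bla reporter stimulated with 17beta-estradiol; nearly all actives have a fitted effect of over 45% in size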; note: potency is the fitted concentration of half-maximal effect).
Assay [15] in a line: qHTS assay for small molecule activators of the heat shock response signaling pathway - cell viability counter screen (AID 743209). Note: nearly all actives have a fitted effect of over 50% in size. Note: potency is the fitted concentration of half-maximal effect. The essentials:
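First, HSE-bla HeLa cells were seeded at 1500 cells/well and kept overnight at 37 C. Next, compounds were pinned in and incubated 5 h. After the FRET substrate step, CellTiter-Glo was added and luminescence read 30 min later.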

The target in assay [16] is Estrogen receptor (Homo sapiens) (UniProt P03372). Description: qHTS assay to identify small molecule agonists of the estrogen receptor alpha (ER-alpha) signaling pathway (AID 743075; calls by dose curve;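 note: HEK293 GripTite cells with ER-alpha and UAS-driven beta-lactamase reporter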).
Chain of Estrogen receptor (Homo sapiens) (P03372 whole entry, looked up): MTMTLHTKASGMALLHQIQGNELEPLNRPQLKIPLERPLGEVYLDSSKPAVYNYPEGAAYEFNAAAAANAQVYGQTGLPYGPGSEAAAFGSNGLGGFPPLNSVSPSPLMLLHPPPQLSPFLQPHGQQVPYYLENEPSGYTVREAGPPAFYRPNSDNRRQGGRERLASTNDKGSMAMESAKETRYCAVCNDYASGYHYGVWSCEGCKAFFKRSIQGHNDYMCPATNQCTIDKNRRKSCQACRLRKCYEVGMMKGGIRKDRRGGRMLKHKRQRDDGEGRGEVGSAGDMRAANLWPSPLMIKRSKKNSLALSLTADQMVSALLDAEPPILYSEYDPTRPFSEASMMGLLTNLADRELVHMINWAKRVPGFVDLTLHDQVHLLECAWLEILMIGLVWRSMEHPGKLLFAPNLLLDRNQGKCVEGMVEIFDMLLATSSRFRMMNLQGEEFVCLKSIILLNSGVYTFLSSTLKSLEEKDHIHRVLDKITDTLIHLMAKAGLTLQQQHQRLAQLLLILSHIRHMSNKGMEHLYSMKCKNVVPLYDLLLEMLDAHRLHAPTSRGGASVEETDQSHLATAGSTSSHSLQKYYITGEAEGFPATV
For assay [17] the target is unchanged. Description: qHTS assay to identify small molecule agonists of the estrogen receptor alpha (ER-alpha) signaling pathway using the BG1 cell line (AID 743079). Note: nearly all actives have a fitted effect of over 20% in size.
A short description of assay [18]: qHTS assay to identify small molecule antagonists of the estrogen receptor alpha (ER-alpha) signaling pathway using the BG1 cell line (AID 743080; calls by dose curve;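 note: BG1 cells stimulated with 17beta-estradiol alongside compound; series mostly up to about 70 µM; nearly all actives have a fitted effect of over 25% in size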). The method in brief: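 Quantitative HTS on the Tox21 10K library: BG1 cells with endogenous ER-alpha and ERE-luciferase reporter, 17beta-estradiol stimulation, 21.5 h compound exposure, luminescence endpoint with parallel fluorescence cytotoxicity counter-read.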

“And” between values parts separate entries of the source, which are not always exact repeats. Identical values can stand only once. Results filed as inconclusive are left out. Some compounds were tested as several samples or in several runs, with calls that do not always agree. The source made the active and inactive calls. Unless noted, calls come from the whole dose curve; as a rule, active = well fitted curve in the direction sought with a large enough effect in the repeat runs; inconclusive = weak or mixed curves; inactive = no such curve, though single readings can be large; an effect the other way counts as inactive or inconclusive.

For `O=S(=O)(O)c1ccc2nc(-c3ccccc3)[nH]c2c1`, the Potency result (in assay [1]; in assay [2]; in assay [3]; with Aromatase (Homo sapiens); in assay [4]; in assay [5]) was “inactive” each time. In addition, the Potency result in [6], in [7], in [8], in assay [9], in assay [10] and in assay [12] was “inactive” in each case. Moreover, the Potency in assay [11] is 20.6 µM (active) and inactive; in assay [13] it was 8.29 µM (active).
On to `CC(C)C(=O)c1c(C(C)C)nn2ccccc12`, for which the Potency result (in assay [1]; in assay [2]; in assay [3]; with Aromatase (Homo sapiens); in assay [4]; in assay [5]) was “inactive” in each case. The Potency result in assay [6], in assay [7], in assay [9], in assay [10], in [11] and in assay [12] was “inactive” in each case. The Potency result in assay [13] is “inactive”.
Turning to `OCCOCCN1CCN(C(c2ccccc2)c2ccc(Cl)cc2)CC1` (stereo not drawn), the Potency in assay [1] is 23.7 µM (active) and 47.9 µM (active). The Potency result (in assay [2]; in assay [14]; in assay [3]; in the assay with Aromatase (Homo sapiens); in [4]; in assay [7]) was “inactive” in each case. Also, the Potency result in assay [10], in [11], in assay [15] and in [13] was “inactive” throughout.
With `CN1C(=O)c2ccc([N+](=O)[O-])cc2C1=O`, the Potency entry in assay [1], in assay [2], in [16], in [17], in assay [18] and in assay [3] was “inactive” throughout. The Potency entry (with Aromatase (Homo sapiens); in assay [4]; in assay [5]; in [6]; in [7]; in assay [8]) was “inactive” in each case. The Potency result in assay [11], in assay [15], in assay [12] and in [13] was “inactive” in each case.
On to `O=C(O)CCc1ccccc1`, for which the Potency result in assay [1], in assay [2], in assay [14], in assay [3], in assay [6] and in [9] was “inactive” throughout. In addition, the Potency entry in [10], in assay [15], in assay [12] and in assay [13] was “inactive” throughout.
Consider `CCN(CC)CCOc1ccc(/C(=C(\Cl)c2ccccc2)c2ccccc2)cc1`, for which the Potency in assay [1] was 6.68 µM (active) and 7.86 µM (active); in [14], 39.7 µM (active); with Aromatase (Homo sapiens) it was 3.35 µM (active) and 1.4 µM (active); in [4], “inactive and 27.9 µM (active)”; in [9], 17.7 µM (active); in [11], 15.7 µM (active) and 29.8 µM (active). In addition, the Potency in [15] was 39.7 µM (active) and 29.8 µM (active); in assay [13] it was 35.4 µM (active) and 29.8 µM (active). Besides, the Potency result in [2], in [3] and in [5] was “inactive” each time.
For the compound `CC1=C(C=O)C(C)(C)CC=C1`, the Potency entry (in assay [1]; in assay [2]; in [14]; in assay [3]; with Aromatase (Homo sapiens); in assay [4]) was “inactive” in each case. The Potency entry in assay [5], in assay [6], in [7], in [8], in assay [11] and in assay [15] was “inactive” each time. The Potency result in assay [12] and in [13] was “inactive” each time.
For the compound `Cc1ccnc2c1NC(=O)c1cccnc1N2C1CC1`, the Potency result (in assay [1]; in assay [2]; in assay [14]; in assay [3]; with Aromatase (Homo sapiens); in assay [4]) was “inactive” each time. Besides, the Potency result in assay [5], in assay [6], in [7], in assay [8], in assay [10] and in [15] was “inactive” each time. For the same compound, the Potency result in assay [12] and in assay [13] was “inactive” throughout.
